# Experimental data taken from PubChem BioAssay (NCATS).
# Records with an inconclusive call do not appear. Entries that show only a call come without a potency. A number with no mark means an inactive call. The source made the active and inactive calls. Calls follow the shape of the dose curve; as a rule, active = well fitted inhibition curve with a large enough effect; inconclusive = small, poorly fitted or top-dose-only effect; inactive = flat fitted curve, though single readings scatter.
# Experiments:
# [1] = test system: CRL-7250; assay: Cytotoxic Profiling of Annotated Libraries Using Quantitative High-Throughput Screening (AID 1296008); conditions: Five cell lines viability, CellTiter-Glo ATP luminescence, 48-72 h; max response: stronger effect = lower value; also: potency is read from the fitted curve at half-maximal effect
# In short: (§1)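 Cells exposed to compounds for 48 or 72 hr at 37 degrees Celsius. Viability read as ATP-coupled luminescence with CellTiter-Glo after 10 min at room temperature.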
# [2] = test system: HEK293; assay: as above; conditions: Five cell lines viability, CellTiter-Glo ATP luminescence, 48-72 h; max response: stronger effect = lower value
# In short: as §1
# [3] = test system: HaCat; assay: as above; conditions: Five cell lines viability, CellTiter-Glo ATP luminescence, 48-72 h; max response: stronger effect = lower value
# In short: as §1
# [4] = test system: KB-3-1; assay: as above; conditions: Five cell lines viability, CellTiter-Glo ATP luminescence, 48-72 h; max response: stronger effect = lower value
# In short: as §1
# [5] = test system: NIH3T3; assay: as above; conditions: Five cell lines viability, CellTiter-Glo ATP luminescence, 48-72 h; max response: stronger effect = lower value
# In short: as §1
# [6] = test system: CRL-7250; assay: qHTS assay to identify novel small-molecules to repurpose for Merkel cell carcinoma treatment (AID 1296009); conditions: MCC and control cell lines, CellTiter-Glo viability, 72 h; at 44.8 µM (top of the series) unless noted
# In short: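 CellTiter-Glo luminescence after 72 hr compound exposure at 37 degree celsius gave cell viability. Libraries NPC and MIPE were run as 8- and 11-point dose responses; RLUs normalized to DMSO (negative) and no-cell (cytotoxicity) controls.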
# Also: nearly all actives have a fitted effect of over 60% in size.
structure (smiles),measurement,setting,value
CN(C(=O)Cc1ccccc1)C(CN1CCCC1)c1ccccc1 (configuration not stated),max response,[1],0.97%
same,max response,[2],0.503%
same,max response,[3],2.22%
same,max response,[4],-9.97%
same,outcome,[5],inactive
OCCCCC#Cc1cncc(OC[C@@H]2CCN2)c1,outcome,[1],inactive
same,max response,[2],-3.98%
same,outcome,[3],inactive
same,max response,[4],-3.78%
same,outcome,[5],inactive
same,outcome,[6],inactive
Clc1ccc(OCC2=NCCN2)cc1Cl,outcome,[1],inactive
same,outcome,[2],inactive
same,outcome,[3],inactive
same,max response,[4],6.44%
same,outcome,[5],inactive
same,outcome,[6],inactive
O=C(O)c1ccnc2cc(C(OCCN3CCCCC3)c3ccccc3Cl)[nH]c12 (configuration not stated),outcome,[1],inactive
same,outcome,[2],inactive
same,outcome,[3],inactive
same,outcome,[4],inactive
same,max response,[5],-0.205%
same,outcome,[6],inactive
C1=C2CCCN[C@H]2[C@@H]2C[C@H]1[C@H]1CCCCN1C2,outcome,[1],inactive
same,max response,[2],-4.85%
same,max response,[3],-5.08%
same,outcome,[4],inactive
same,outcome,[5],inactive
same,outcome,[6],inactive
CC12CCC3C(CCC4(O)CC(O)CCC34C=O)C1(O)CCC2C1=CC(=O)OC1 (configuration not stated),Potency,[1],0.326 µM (active)
same,Potency,[2],1.03 µM (active)
same,Potency,[3],1.64 µM (active)
same,Potency,[4],1.16 µM (active)
same,outcome,[5],inactive
CC[C@H]1CN2CC[C@H]1C[C@H]2[C@H](O)c1ccnc2ccc(OC)cc12,outcome,[1],inactive
same,max response,[2],-14.1%
same,outcome,[3],inactive
same,max response,[4],0.288%
same,outcome,[5],inactive
same,outcome,[6],inactive
CCc1c(C(=O)C(N)=O)c2c(OCC(=O)OC)cccc2n1Cc1ccccc1,outcome,[1],inactive
same,outcome,[2],inactive
same,max response,[3],-4%
same,outcome,[4],inactive
same,max response,[5],-0.844%
same,outcome,[6],inactive
C[C@]12CC[C@H]3[C@@H]([C@H](O)CC4=CC(=O)CC[C@@]43C)[C@@H]1CC[C@@H]2O,outcome,[1],inactive
same,max response,[2],-7.8%
same,max response,[3],-25.7%
same,max response,[4],5.15%
same,outcome,[5],inactive
same,outcome,[6],inactive
N#C[C@@H](O[C@@H]1O[C@H](CO[C@@H]2O[C@H](CO)[C@@H](O)[C@H](O)[C@H]2O)[C@@H](O)[C@H](O)[C@H]1O)c1ccccc1,max response,[1],3.46%
same,max response,[2],4.21%
same,outcome,[3],inactive
same,max response,[4],5.22%
same,outcome,[5],inactive
